Screening results as filed in PubChem BioAssay.
This is a sample that favours compounds with a hit; in the whole collection about 2.1% have one here.
Abeta rescue: A-beta toxicity reversal in yeast; Potency, µM (top dose mostly 46.1 µM), usual class: activators; 410,000 compounds, 0.063% hits; yeast expressing A-beta42, growth rescue, OD600, 48 h; response scale: 0% DMSO, 100% iron-clioquinol control; note: nearly all actives have a fitted effect of over 55% in size
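Growth rescue measured by 600 nm absorbance after 48 h yeast culture at 30 C with compound. Values normalized between DMSO and an equimolar ferric chloride plus clioquinol control.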
FUS yeast rescue: rescues growth of FUS-expressing yeast; S. cerevisiae FUS-expressing, growth rescue, OD600, 24 h; Potency, µM (titrated, usually from 76.6 µM), hits mostly activators; AID 1347120; 390,000 compounds, 0.24% hits;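 note: plate controls were DMSO vehicle for no effect and reference control for full effect; nearly all actives have a fitted effect of over 55% in size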
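Cultures pregrown in 2.5% raffinose medium are shifted to minimal medium containing 2% galactose to express toxic FUS. Compounds are tested at several concentrations. After 24hr at 30C, growth is quantified at 600 nm absorbance.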
TDP43 rescue: rescues yeast growth from TDP-43 toxicity | 410,000 compounds, 1.8% hits | Potency, µM (titrated, usually from 46.1 µM), for inactives: top-dose growth rescue (activation), usual class: activators | TDP-43 expressing yeast growth rescue, BacTiter-Glo, 24 h; note: % of control where 0% means no effect; nearly all actives have a fitted effect of over 50% in size
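In this qHTS, compounds that restore growth of yeast expressing TDP-43 appear as activators. Cells (OD600=0.02, galactose medium, raffinose-pregrown) are incubated with compound 24 hr at 30 deg C and growth is quantified by BacTiter-Glo.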
aSyn rescue: rescues yeast growth from alpha-synuclein toxicity | Yeast expressing alpha-synuclein, growth rescue, BacTiter-Glo, 24 h | Potency, µM (highest dose often 46.1 µM), without a hit: top-dose growth rescue (activation), hits mostly activators | 370,000 compounds, 0.14% hits | AID 652106; note: % of control where 0% means no effect; nearly all actives have a fitted effect of over 65% in size
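Rescue of yeast growth: cells expressing toxic alpha-synuclein, induced in galactose at OD600 0.02, incubated with compound 24 h at 30 C. ATP luminescence quantified growth; inhibitors of toxicity appear as activators.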
* marks the source's active call; other numbers are inactive results; [ ] = another dose, or the depositor's remark. Calls come from the whole dose curve; as a rule, active = well fitted curve in the direction sought with a large enough effect; inconclusive = small, poorly fitted or top-dose-only effect, or another doubt; inactive = no such curve, though single readings can be large; an effect the other way counts as inactive or inconclusive. Potency is the fitted concentration of half-maximal effect.

For O/N=C/c1ccnc(SCc2ccccc2)n1 the results were Abeta rescue inactive, FUS yeast rescue inactive, TDP43 rescue 11µM* and aSyn rescue -6%.
`O=[N+]([O-])c1cc(Cl)ccc1Nc1nc(Nc2ccc(Cl)cc2[N+](=O)[O-])nc(N2CCOCC2)n1` gave aSyn rescue 21%.
For C=C1C(=O)[C@]23C[C@H]1CCC2[C@]1(C)CCC[C@@](C)(C(=O)O)C1C[C@@H]3O (some centres undefined) the results were Abeta rescue inactive, FUS yeast rescue inactive, TDP43 rescue inconclusive and aSyn rescue inconclusive.
Screening CCOC(=O)[C@]12CCCC=C1N(Cc1cccc3ccccc13)C(=O)[C@H](CC(=O)N1CCC(c3ccccc3)CC1)C2 returned Abeta rescue inactive, FUS yeast rescue inconclusive, TDP43 rescue 26% and aSyn rescue 0%.
COc1ccc(C2SCCN2C(=S)Nc2ccc(Cl)cc2)cc1 (centres undefined) was read as Abeta rescue inactive, TDP43 rescue 1% and aSyn rescue -13%.
Screening O=C(Nc1ccccc1C(=O)NCCCN1CCOCC1)c1ccc(F)cc1 returned Abeta rescue inactive, FUS yeast rescue inactive, TDP43 rescue -10% and aSyn rescue -4%.
Screening CC1(C)Cc2c(c(N3CCOCC3)nc3snc(Br)c23)CO1 returned Abeta rescue inactive, FUS yeast rescue inactive, TDP43 rescue 16µM* and aSyn rescue 4%.
COc1cc(C(=O)NNC(=O)c2nn(C)c(=O)c3ccccc23)cc(OC)c1OC was read as Abeta rescue inactive, FUS yeast rescue inactive, TDP43 rescue 3.2µM* and aSyn rescue -6%.
For Cc1ccc2c(c1)-c1c(c(C(=O)N3CCN(c4cc(C)ccc4C)CC3)nn1C)CS2 the results were Abeta rescue inactive, FUS yeast rescue inconclusive and TDP43 rescue 5%.
`N#CC(=C1C=CC(=NO)C(Cl)=C1)c1ccccc1` gave Abeta rescue inactive, FUS yeast rescue inactive, TDP43 rescue 7.1µM* and aSyn rescue -10%.
`CCOc1ccccc1C(=O)Nc1cc2c(cc1N1CCCCC1)n(C)c(=O)n2C` gave Abeta rescue inactive, FUS yeast rescue inactive and TDP43 rescue 32µM*.
Screening O=C(COC(=O)/C=C/c1ccc(C(F)(F)F)cc1)NCc1ccco1 returned Abeta rescue inactive, FUS yeast rescue inactive, TDP43 rescue 18µM* and aSyn rescue -5%.
Cc1ccc(CNC(=O)COC(=O)c2nc(-c3ccccc3)oc2C)cc1 was read as Abeta rescue inactive, FUS yeast rescue inactive, TDP43 rescue 35µM* and aSyn rescue 1%.
Screening CCc1ccc(/C=C2\SC(=S)N(CCCC(=O)N(CCO)c3ccccc3)C2=O)cc1 returned Abeta rescue inactive, FUS yeast rescue 22µM*, TDP43 rescue 35µM* and aSyn rescue 20%.
For O=C(CSc1ccc2c(c1)OCCO2)Nc1ncc(Cl)cc1Cl the results were Abeta rescue inactive, FUS yeast rescue inactive, TDP43 rescue inconclusive and aSyn rescue 4%.
For CN(Cc1ccccc1)C(=S)NC(=O)c1cccs1 the results were Abeta rescue 13µM*, FUS yeast rescue inactive, TDP43 rescue inconclusive and aSyn rescue 5%.
Cc1ccc(C(=O)N(Cc2nc(-c3ccc(C)cc3)no2)C(C)C)cc1 was read as Abeta rescue inactive, FUS yeast rescue inactive, TDP43 rescue 13% and aSyn rescue 1%.
O=C(N/N=C/c1cccc2cccnc12)c1ccccc1O was read as Abeta rescue inconclusive, FUS yeast rescue inactive, TDP43 rescue -14% and aSyn rescue 22µM*.
`Cc1nc(N2CCOCC2)nc(N2CCC(C)CC2)c1[N+](=O)[O-]` gave Abeta rescue inactive, FUS yeast rescue inactive, TDP43 rescue inconclusive and aSyn rescue 0%.
Cc1cc(C(=O)CSc2nnnn2C)c(C)n1C1CC1 was read as Abeta rescue inactive, FUS yeast rescue inactive, TDP43 rescue 5% and aSyn rescue 6%.
`Cc1occc1C(=O)N/N=C/C(Br)=C/c1ccccc1` gave Abeta rescue inactive, FUS yeast rescue inactive, TDP43 rescue 14µM* and aSyn rescue -14%.
For CC(NC(=O)c1c(F)cccc1Cl)c1ccc(-n2ccnc2)cc1 (centres undefined) the results were Abeta rescue inactive, FUS yeast rescue inactive, TDP43 rescue -6% and aSyn rescue -4%.
O=C(COC(=O)/C=C/c1cccc(Cl)c1)NC1CCCC1 was read as Abeta rescue inactive, FUS yeast rescue inactive, TDP43 rescue 13µM* and aSyn rescue -3%[1.84 µM].
`Cc1ccc(CC(=O)N(Cc2nc(-c3ccc(C)cc3)no2)C(C)C)cc1` gave Abeta rescue inactive, FUS yeast rescue inactive and TDP43 rescue 25µM*.
CC(=O)c1cccc(NC(=O)c2ccc3c(c2)OCO3)c1 was read as Abeta rescue inactive, FUS yeast rescue inactive, TDP43 rescue 13µM* and aSyn rescue 3%.
`Oc1ccccc1C=NNC(=S)Nc1ccc(F)cc1` gave Abeta rescue inactive, FUS yeast rescue inactive, TDP43 rescue inconclusive and aSyn rescue 22µM*.
For COc1ccccc1CCNC(=O)Cn1ccc2cc(S(=O)(=O)N3CCCCCC3)ccc21 the results were Abeta rescue inactive, FUS yeast rescue inactive and TDP43 rescue 13%.
For CCn1c(COc2ccc(C)cc2)nnc1SCC(=O)Nc1cc(OC)ccc1OC the results were Abeta rescue inactive, FUS yeast rescue inconclusive, TDP43 rescue 13µM* and aSyn rescue 2%.
For CCc1ccc([C@H]2C(C(=O)O)=C[C@@H](C(C)(C)C)N2S(=O)(=O)c2ccc(C)cc2)cc1 the results were Abeta rescue inactive, FUS yeast rescue inactive, TDP43 rescue 14µM* and aSyn rescue -14%.
C=CCC1(C#N)C(SC)=NC2=C(C(=O)CC(C)(C)C2)C1c1ccc(Br)cc1 (centres undefined) was read as Abeta rescue inactive, FUS yeast rescue inactive, TDP43 rescue -2% and aSyn rescue -19%.
Screening CCOC(=O)c1cccc(NC(=O)c2nn(-c3ccc(OC)cc3)c(=O)c3c2c2ccccc2n3C)c1 returned Abeta rescue inactive, FUS yeast rescue inactive and TDP43 rescue 22%.
c1ccc(-c2cc(CSc3nc4ccccc4[nH]3)on2)cc1 was read as Abeta rescue inactive, FUS yeast rescue inactive, TDP43 rescue 20µM* and aSyn rescue 3%.
